Laboratory results reported in PubChem BioAssay AID750 (Sanford-Burnham Center for Chemical Genomics, 2007).
About 140 (0.16%) of roughly 86,000 compounds were called active. Shown is part of a subset that was picked to be rich in actives. Values without a mark were called inactive.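 Rule for the calls: active = activation factor of at least 2 for MT1-MMP transcription at 10 µM; inactive = the rest.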

assay: MT1-MMP promoter reporter activation – cell-based, luciferase luminescence, primary screen (AID 750); conditions: HT1080 MT1-MMP promoter luciferase reporter, overnight, at 10 µM, stronger effect = higher value

SMILES | activation factor
Cc1ccc(CNC(=O)COc2ccc(S(=O)(=O)NC(C)C)cc2)cc1 | 1.1
COC(=O)c1ccc(S(=O)(=O)N2CCC(c3nc4ccccc4o3)CC2)cc1 | 1.1
O=C(OC1CCCCC1=O)c1cccc(S(=O)(=O)NCc2ccccc2)c1 (stereo not given) | 1.2
CN1CCN(C(=O)Cn2c(C(F)(F)F)nc3ccccc32)CC1 | 1.2
CNC(=S)N1N=C(c2ccccc2)CC1c1ccc(Br)cc1 (stereo not given) | 1.3
Cc1ccc(C2(C(F)(F)F)N=C3Sc4cc(C)cc(C)c4N3C(=O)N2)cc1 (stereo not given) | 1.1
COc1ccccc1CCNC(=O)c1cnccn1 | 1.2
COc1ccc(CN(C(=O)CSc2nnc(-c3ccc(OC)c(OC)c3)o2)c2ccc(F)cc2)cc1 | 1.2
OC(CN1C2=NCCCN2c2ccccc21)c1ccc(Br)cc1 (stereo not given) | 1.2
COc1ccc(C2C(C(C)=O)=C(O)C(=O)N2c2nccs2)cc1 (stereo not given) | 1
Cc1nn(C)cc1CNC(=O)Nc1ccc(Cl)cc1 | 1.7
CCCCN(CC)CCNC(=O)c1[nH]c(C)c(C(C)=O)c1C | 0.9
CC(C)OC(=O)CN1C(=O)C(=O)c2ccccc21 | 1.3
CC1=NN(/C(=N\c2nnc(C)s2)Nc2ccccc2)[C@H](c2ccc(C)cc2)S1 | 1.1
Cc1ccc(C(=O)N2CCCC2)c(F)c1F | 1.2
N#Cc1ccc(C=NC(c2ccccc2)c2ccccc2)cc1 | 1.2
COc1ccc(C2=Nc3cc(C)ccc3OC2)cc1 | 0.9
CCCCc1nc(NCCN)c(C#N)c2c1CSC(C)(C)C2 | 1.4
O=C(Cc1ccc(-n2c(=O)[nH]c3ccccc3c2=O)cc1)N1CCN(c2cccc(Cl)c2)CC1 | 1
Cc1[nH]n(-c2ccc(Cl)cc2)c(=O)c1/C=N/n1c(C)nc2ccccc2c1=O | 1
Cc1ccc(C2=CSC3=NS(=O)(=O)CCN23)cc1C | 1.1
O=C(NCCCN1CCCCC1)c1ccc2c(c1)NC(=O)C(N1CCOCC1)S2 (stereo not given) | 1.1
CN(Cc1nc2ccccc2c(=O)[nH]1)Cc1cc(=O)oc2ccc3ccccc3c12 | 1
CC1=CC(C)(C)NC(=S)N1c1ccccc1 | 1.1
O=C(CCc1ccccc1)NCC#CC(O)c1ccc(Br)cc1 (stereo not given) | 1.2

SMILES | activation factor
COc1ccc(N(CC(=O)NC2CCCCC2)C(=O)CNC(=O)c2ccco2)c(OC)c1 | 1.2
CC1CC(C)CN(CC(=O)N2c3ccccc3CCc3ccccc32)C1 (stereo not given) | 1.1
O=C1CCCc2nn(-c3ccccc3)nc21 | 1.5
Cc1ccc(S(=O)(=O)NC(=O)COc2ccccc2C)cc1 | 1.2
COc1cccc(NC(=O)CN2CCN(c3nc(-c4cccc(OC)c4)cs3)CC2)c1 | 1.2
c1ccc(CCn2nnnc2CN2CCN(C3CCCC3)CC2)cc1 | 1.1
COc1ccc(C)cc1S(=O)(=O)Nc1cccc(Cl)c1Cl | 1.1
O=C(CC12CC3CC(CC(C3)C1)C2)Nc1ccc2c(c1)COC2=O | 1
NC(=O)c1ncc(C(F)(F)F)cc1Oc1ccc(F)cc1 | 1.1
C=CCn1c(SCc2c(C)noc2C)nc2sc3c(c2c1=O)CCC(C)C3 (stereo not given) | 0.6
O=C(CSC1=Nc2ccccc2C2=NC(CC(=O)NCc3ccco3)C(=O)N12)NCc1ccco1 (stereo not given) | 1.1
Cc1cnc(NC(=O)CSc2nnc(C)s2)s1 | 1
CCOc1ccccc1NC(=O)c1cccnc1 | 1.3
CCCCCCSc1nsc(N)n1 | 1.4
COc1ccc(C(c2nnnn2C2CCCCC2)N2CCN(c3ccccc3F)CC2)cc1 (stereo not given) | 1.1
Cn1nc(C(F)(F)F)c2cc(NC(=O)OCC(C)(C)C)sc21 | 1
Cn1c(C(=O)OC(C(=O)NC2CCCCC2)c2ccccn2)cc2sccc21 (stereo not given) | 1.2
CC1(C(=O)NCCc2c[nH]c3ccccc23)C=CC2(CCCCC2)N1C(=O)c1ccccc1 (stereo not given) | 1
COC(=O)C1CCN(CC(N)=O)CC1 | 1.1
CCn1nc(C)c(NC(=O)/C=C/c2ccc(OC)c(COc3ccc(Br)cc3)c2)c1C | 0.9
S=C1NC(c2ccccc2)=NCN1c1ccc(Br)cc1 | 1.2
CCN1CCCC1Cn1cnc2c([nH]c3cc(OC)ccc32)c1=O (stereo not given) | 1.1
CN(C)S(=O)(=O)c1ccc(NC(=O)COC(=O)c2n[nH]c3ccccc23)cc1 | 1.3
OC(CN=c1sc2ccccc2n1CC(O)COc1ccccc1)COc1ccccc1 (stereo not given) | 1.4
COc1ccc(C(=O)Cc2cnn(-c3ccccc3)c2)c(O)c1 | 1.3

SMILES | activation factor
O=C(O)c1cc2ccccc2c(=O)s1 | 1.1
Cc1cc(NC(=O)CSc2nnc(-c3ccc(Cl)s3)o2)no1 | 1.1
O=P(O)(CP(=O)(c1ccccc1)c1ccccc1)c1ccccc1O | 1.2
COc1ccc(/C(O)=C2/C(=O)C(=O)N(CC3CCCO3)C2c2ccc(OC)c(OC)c2)cc1 (stereo not given) | 1.3
Cc1noc(NS(=O)(=O)c2ccc(N/C=C/C(=O)c3ccccc3)cc2)c1C | 1.3
CCCNC(=O)c1ccc(Cl)c(Cl)c1 | 1
CCOc1ccc(NC(=O)CCS(=O)(=O)c2ccc3c(c2)CCCN3C(=O)CC)cc1 | 1.1
CCOc1ccc(-c2nc(C)sc2CC(=O)O)cc1 | 1
Cc1ccc(-n2nc3cc(C)c(NC(=O)c4cccnc4)cc3n2)cc1 | 1.5
CC1=C(C(=O)OC(C)(C)C)C(c2ccc(Br)cc2)NC(=O)N1CCCC(=O)O (stereo not given) | 1.1
CCCCCOC(=O)c1ccc(N2C(=O)C3C4C=CC(C4)C3C2=O)cc1 (stereo not given) | 1.2
O=C(CCn1c(SCC(=O)c2ccccc2)nc2ccccc2c1=O)NCc1ccc(F)cc1 | 1.1
COc1ccc(NC(=O)CSc2nc(NS(=O)(=O)c3ccc(C)cc3)cc(=O)[nH]2)cc1 | 1.3
Cc1ccn(C(CC(=O)c2ccc(Br)cc2)C(=O)O)n1 (stereo not given) | 1.1
Cc1ccc(S(=O)(=O)Nc2nc(C)cc(-n3nc(C)cc3C)n2)cc1 | 1
COc1ccc(CNc2ccc3c(c2)CCC3)cc1OC | 1.1
COc1ccc(C2=NOC3(CC(=O)N(c4ccc(C)cc4)C3=O)C2)cc1 (stereo not given) | 1.2
CC(C)NC(=O)CSc1nnc(COc2ccccc2Cl)o1 | 1.1
COc1ccc(Br)cc1CN1CCN(C(=O)c2cccc(OC)c2OC)CC1 | 1.1
Cn1c(Cc2cccc3ccccc23)nnc1SCC(=O)N1CCN(c2cccc(Cl)c2)CC1 | 1.1
O=C1/C(=C\Nc2ccccc2)CCN1c1ncccn1 | 1.9
Cc1ccc2c(c1)c1ncn(CCC3=CCCCC3)c(=O)c1n2C | 1.3
CS(=O)(=O)N(CC(=O)N1CCN(Cc2ccccc2)CC1)c1ccc2c(c1)OCCO2 | 0.9
COC(=O)c1ccc(C(NC(=O)OCc2ccccc2)/C(C)=C/[C@@H](C)C(=O)NCc2ccc(OC)c(OC)c2)cc1 (stereo not given in full) | 1.4
O=C(N/N=C\c1cccc(Br)c1)c1ccccc1-n1cccc1 | 1.4

SMILES | activation factor
CC(C)CNC(=O)CC(c1ccccc1)c1c(O)ccc2ccccc12 (stereo not given) | 1
CCOc1ccc(NC(=O)CN(C)CC(=O)Nc2cccc(Cl)c2C)cc1OCC | 0.9
COc1cc(C)c(C(C)C)cc1S(=O)(=O)n1ccnc1 | 1.2
Cn1c(=N)n(CC(O)c2ccccc2)c2ccccc21 (stereo not given) | 1.5
O=C(c1cc2c(s1)CCC2)N1CCN(c2ccccc2)CC1 | 1.1
CCOn1c(SC(C)C)nc2ccccc2c1=O | 1.1
CC(C)CCNC(=O)CC1C(=O)N(Cc2ccccc2)C(C)c2nc3ccccc3n21 (stereo not given) | 1
OC(COCCC12CC3CC(CC(C3)C1)C2)CN1CCCCC1 (stereo not given) | 1.1
CCN(CC(=O)NC1CCS(=O)(=O)C1)c1nc(-c2cccnc2)nc2ccccc12 (stereo not given) | 1.1
COc1ccc(-c2oc(/N=C/N3CCCC3)c(C#N)c2-c2ccc(OC)cc2)cc1 | 1.1
COc1ccc(C)cc1NC(=O)CCS(=O)(=O)c1cccc2nonc12 | 1
OC(C#CCN1CCOCC1)(c1ccccc1)C1CCCCC1 (stereo not given) | 1.1
C=C(C)C(=O)Nc1cccc(C(C)=O)c1 | 1.3
Cc1ccc(OCCCC(=O)Nc2ccc(N3CCOCC3)cc2)cc1 | 1.1
COC(=O)[C@H](Cc1ccccc1)NC(=O)[C@@H]1C[C@H]1[C@@H](NC(=O)OCc1ccccc1)c1ccccc1 | 1.1
O=C(CN(c1ccccc1)S(=O)(=O)c1ccc(Cl)cc1)Nc1ccccc1C(=O)N1CCCC1 | 0.9
COc1ccc(S(=O)(=O)Nc2ccc3oc(C)c(C(C)=O)c3c2)cc1 | 1.1
COc1ccc(NC(=O)Cn2c(=O)n(Cc3ccco3)c(=O)c3ccccc32)cc1 | 1
CCOC(=O)CN1C(=O)C(=O)c2cc(C)ccc21 | 1.1
O=C(NCc1ccccc1Cl)c1csc2c1CCCCC2 | 1.1
CCCNC(=S)N1CCC(NC(=O)C23CC4CC(CC(C4)C2)C3)CC1 | 1.2
CCOC(=O)C1=C(C)NC(=O)NC1c1ccccc1 (stereo not given) | 1.1
CCCc1noc2c1/C(=N\O)CCC2 | 1.1
CC(C)(C)N1CC(c2nc3ccccc3n2Cc2ccc(F)cc2)CC1=O (stereo not given) | 1.2
Cc1ccc(C(CC(=O)O)Nc2nc(N3CCCCC3)nc(N3CCCCC3)n2)cc1 (stereo not given) | 2 (active)
